Hit rate of the full screen: of about 1,400 compounds, about 350 (25%) were called active. Not shown: some 2% with an inconclusive outcome. The rule behind the calls is not given here. Not all results are given here. Potency and affinity values are given separately.
test: inhibitors of Clostridioides difficile proliferation – 4-point retest, confirmation (AID 1224921); settings: Clostridioides difficile clinical isolate growth, OD600, 24 h, active compounds read low; at 30 µM unless noted;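 note: plate controls were DMSO wells for no effect and levofloxacin 16 µg/mL wells for full effect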

Max activity, inactive:
CCCNC(=O)N(C)C[C@@H]1Oc2cc(C#Cc3ccccn3)ccc2S(=O)(=O)N([C@@H](C)CO)C[C@H]1C 9.97%, CO[C@H]1O[C@H](CO)[C@@H](OC(=O)Nc2ccc3c(c2)OCO3)[C@H](OC(=O)Nc2ccccc2)[C@H]1OC(=O)Nc1ccccc1 10.7%, CCC(=O)N[C@H]1C=C[C@@H](CC(=O)OC)O[C@@H]1CO -10.5%, CN1C(=O)c2cc(NC(=O)Cc3ccccc3)ccc2OC[C@H]2O[C@@H](CC(=O)NCC3CC3)CC[C@H]21 -7.83%, O=C(C[C@@H]1C[C@@H]2c3cc(NC(=O)Nc4ccc(C(F)(F)F)cc4)ccc3O[C@@H]2[C@H](CO)O1)NCc1ccc(Cl)cc1 27.7%, CCC(=O)Nc1ccc2c(c1)OC[C@H](C)N(CC1CCCCC1)C[C@@H](C)[C@@H](OC)CN(C)C2=O 8.81%, CCCN1[C@@H]2c3ccc(-c4ccc(F)cc4)c(=O)n3C[C@@H]2[C@@H](CO)[C@@H]1C(=O)N[C@@H](C)c1ccccc1 -8.45%, COc1ccccc1-c1ccc2c(c1)O[C@@H](CN(C)C(=O)c1ccccc1)[C@@H](C)CN([C@@H](C)CO)S2(=O)=O 29.9%, COCC(=O)Nc1ccc2c(c1)OC[C@H](C)N(Cc1ccccc1)C[C@@H](C)[C@@H](OC)CN(C)C2=O 5.39%, CCCC(=O)Nc1ccc2c(c1)C(=O)N(C)C[C@H](OC)[C@@H](C)CN(S(=O)(=O)c1cn(C)cn1)[C@@H](C)CO2 -11.7%, C[C@H]1CCCCO[C@@H](CN(C)Cc2ccc(C(=O)O)cc2)[C@@H](C)CN([C@@H](C)CO)C(=O)c2cc(NC(=O)Nc3ccc4c(c3)OCO4)ccc2O1 -7.43%, CCC(=O)N(C)C[C@@H]1Oc2cc(C#CCC3CCCC3)ccc2S(=O)(=O)N([C@H](C)CO)C[C@H]1C 29.4%, COc1cc(O)c2c(c1)oc(=O)c1c3cc(O)c(O)cc3oc21 14.5%, CNC(=O)C[C@H]1CC[C@H]2[C@H](COc3ccc(NC(=O)c4ccccc4F)cc3C(=O)N2C)O1 -13.3% [at 1.95 µM], CNC(=O)C[C@@H]1CC[C@H]2[C@@H](COc3ccc(NC(=O)c4ccccc4F)cc3C(=O)N2C)O1 -11.2% [at 1.95 µM], O=C(Nc1ccc2c(c1)OCO2)N[C@@H]1C=C[C@H](CC(=O)N2CCN(c3ccccc3)CC2)O[C@H]1CO 18.2%, CO[C@@H]1CN(C)C(=O)c2ccc(NC(=O)c3ccc(F)cc3)cc2OC[C@H](C)N(C(=O)CN(C)C)C[C@@H]1C -20.6% [at 1.95 µM], CNC[C@H]1Oc2cc(-c3ccccc3F)ccc2S(=O)(=O)N([C@H](C)CO)C[C@H]1C 25.6%, C[C@@H]1CN([C@H](C)CO)C(=O)Cc2cc(NC(=O)C3CC3)ccc2O[C@@H]1CN(C)Cc1ccc(-c2ccccc2)cc1 43.1% [at 35 µM], CC(C)C#Cc1ccc2c(c1)O[C@H](CN(C)Cc1ccncc1)[C@@H](C)CN([C@H](C)CO)S2(=O)=O 51.9%, CO[C@H]1CN(C)C(=O)c2cc(NC(=O)Nc3ccccc3F)ccc2OC[C@@H](C)N(CC2CC2)C[C@@H]1C -19.6% [at 1.95 µM], CO[C@@H]1CN(C)C(=O)c2ccc(NC(C)=O)cc2OC[C@@H](C)N(Cc2cccc(F)c2)C[C@@H]1C 16.8%, CCS(=O)(=O)Nc1ccc2c(c1)C(=O)N(C)C[C@@H](OC)[C@H](C)CN(CC1CCCC1)[C@H](C)CO2 -10.9% [at 1.95 µM], C[C@@H]1CN([C@H](C)CO)S(=O)(=O)c2ccc(C#CCC3CCCC3)cc2O[C@H]1CN(C)C(=O)CC1CC1 15.9%, COc1cccc(NC(=O)N[C@H]2CC[C@H](CC(=O)Nc3ccc(-c4ccccc4)cc3)O[C@H]2CO)c1 32.5%, COc1cccc(-c2ccc3c(c2)O[C@@H](CN(C)Cc2cccnc2)[C@H](C)CN([C@H](C)CO)S3(=O)=O)c1 34.9%, C[C@@H]1CN([C@H](C)CO)C(=O)c2cccc(NC(=O)c3nc4ccccc4s3)c2O[C@H]1CN(C)Cc1ccc2c(c1)OCO2 20.2%, O=C(C[C@H]1C[C@H]2c3cc(NC(=O)C4CCC4)ccc3O[C@H]2[C@H](CO)O1)NCCc1ccccc1 -11.7% [at 1.95 µM], CCC(=O)N1C[C@H](C)[C@H](OC)CN(C)C(=O)c2ccc(NC(=O)Nc3ccc(Cl)cc3)cc2OC[C@H]1C 20%, Cc1ccccc1S(=O)(=O)NCC[C@H]1CC[C@H](NC(=O)Nc2cccc(Cl)c2)[C@H](CO)O1 6.17% [at 35 µM], CCC(=O)N[C@@H]1CC[C@@H](CC(=O)NCc2ccccc2F)O[C@@H]1CO -13% [at 8 µM], CCC(=O)N[C@@H]1CC[C@H](CC(=O)NCc2ccccc2F)O[C@@H]1CO -16.5% [at 8 µM], CCC(=O)N[C@H]1CC[C@H](CC(=O)NCc2ccccc2F)O[C@H]1CO -6.85% [at 0.5 µM], N#C[C@H]1[C@H](c2ccc(C#Cc3ccccc3F)cc2)[C@@H](CO)N1C(=O)C1CCC1 26.9%, C[C@@H]1CN([C@H](C)CO)S(=O)(=O)c2ccc(C#CC3CCCCC3)cc2O[C@@H]1CN(C)Cc1cccnc1 42.2%, CO[C@H]1CN(C)C(=O)c2ccc(NC(=O)c3ccc(F)cc3)cc2OC[C@H](C)N(C(=O)CN(C)C)C[C@@H]1C -12.9%, COc1ccccc1C#Cc1ccc2c(c1)O[C@@H](CN(C)Cc1cccnc1)[C@H](C)CN([C@H](C)CO)S2(=O)=O 35.7%, O=C(C[C@H]1C[C@@H]2c3cc(NC(=O)Nc4ccc(C(F)(F)F)cc4)ccc3O[C@@H]2[C@H](CO)O1)NCc1ccc2c(c1)OCO2 9.19%, C[C@@H]1CN([C@@H](C)CO)S(=O)(=O)c2ccc(C#CCC3CCCC3)cc2O[C@H]1CN(C)C(=O)c1ccccn1 25.9%, CO[C@H]1CN(C)C(=O)c2ccc(NC(=O)C3CC3)cc2OC[C@@H](C)N(Cc2cccc(F)c2)C[C@H]1C 15.9%, CO[C@H]1CN(C)C(=O)c2ccc(NC(=O)c3ccc(F)cc3)cc2OC[C@@H](C)N(C(=O)CN(C)C)C[C@@H]1C -6.76% [at 0.5 µM], C[C@H]1CN([C@@H](C)CO)S(=O)(=O)c2ccc(C#CC3CC3)cc2O[C@@H]1CN(C)Cc1cccnc1 36.4%, COc1ccccc1C#Cc1ccc2c(c1)O[C@@H](CN(C)Cc1ccncc1)[C@H](C)CN([C@H](C)CO)S2(=O)=O 34.5%, CO[C@@H]1CN(C)C(=O)c2cc(NC(C)=O)ccc2OC[C@@H](C)N(CCc2ccccc2)C[C@@H]1C 18.4%, CO[C@@H]1CN(C)C(=O)c2ccc(NC(=O)c3nc4ccccc4s3)cc2OC[C@H](C)N(Cc2ccncc2)C[C@H]1C 21.3%, COc1ccc(NC(=O)Nc2ccc3c(c2)[C@H]2C[C@H](CC(=O)N4CCc5ccccc5C4)O[C@@H](CO)[C@H]2O3)cc1 -11.6% [at 0.5 µM], CCCC(=O)Nc1ccc2c(c1)OC[C@@H](C)N(C(=O)Cc1cccnc1)C[C@@H](C)[C@H](OC)CN(C)C2=O -13.6% [at 1.95 µM], COCC(=O)N(C)C[C@@H]1Oc2cc(C#Cc3ccccc3)ccc2S(=O)(=O)N([C@@H](C)CO)C[C@@H]1C 7.66%, CO[C@@H]1CN(C)C(=O)c2ccc(NC(=O)c3nc4ccccc4s3)cc2OC[C@@H](C)N(Cc2cccnc2)C[C@@H]1C 29.5%, CO[C@H]1CN(C)C(=O)c2cc(NC(=O)c3ccccc3)ccc2OC[C@@H](C)N(C)C[C@H]1C 10.4%, Cc1ccc(S(=O)(=O)N2C[C@@H](O)COC[C@@H]3O[C@@H](CC(=O)NCC4CCCCC4)CC[C@H]32)cc1 22.7% [at 8 µM], Cc1ccc(S(=O)(=O)N2C[C@H](O)COC[C@H]3O[C@H](CC(=O)NCc4ccc(Cl)c(Cl)c4)CC[C@@H]32)cc1 26.4% [at 8 µM], COc1ccc(S(=O)(=O)N2C[C@@H](O)COC[C@H]3O[C@H](CC(=O)NCc4ccc(Cl)c(Cl)c4)CC[C@@H]32)cc1 33.9% [at 0.5 µM], C[C@H](CO)N1C[C@H](C)[C@H](CN(C)Cc2cccnc2)Oc2cc(C#CC3CCCCC3)ccc2S1(=O)=O 30.4%, C[C@@H]1CN([C@@H](C)CO)C(=O)Cc2cc(N(C)C)ccc2O[C@@H]1CN(C)Cc1ccc(-c2ccccc2)cc1 57.8%, C[C@@H]1CN([C@H](C)CO)C(=O)c2cc(-c3ccccc3)cnc2O[C@@H]1CN(C)Cc1ccccn1 -13.1% [at 1.95 µM], O=C(C[C@@H]1C[C@@H]2c3cc(NC(=O)Nc4ccc(C(F)(F)F)cc4)ccc3O[C@@H]2[C@H](CO)O1)NCc1ccc2c(c1)OCO2 9.21% [at 1.95 µM], CC(C)NC(=O)N[C@H]1CC[C@H](CC(=O)NCCCN(C)C)O[C@H]1CO -16.5% [at 1.95 µM], C[C@@H]1CN([C@H](C)CO)C(=O)c2c(c3ccccc3n2C)-c2ccccc2CO[C@@H]1CN(C)S(=O)(=O)c1cccc(F)c1 42% [at 35 µM]
